# Kir21 block: blocks the mouse Kir2.1 inward-rectifier potassium channel; P35561; HEK293-Kir2.1, FluxOR thallium flux fluorescence; hits give low values; B-score at 10 µM; 310,000 compounds, 0.85% hits; AID 1672;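 active means fluorescence ratio B-score at or below minus 3 SD of library scores, with starting-brightness B-score within 2 SD, cut at about -4.2 in these data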;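 further: channel flux triggered by added potassium and thallium sulfate stimulus; B-score of peak minus minimum fluorescence over baseline after thallium stimulus; more negative B-score means stronger Kir2.1 block with less thallium influx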
# Target sequence (P35561 whole entry, looked up): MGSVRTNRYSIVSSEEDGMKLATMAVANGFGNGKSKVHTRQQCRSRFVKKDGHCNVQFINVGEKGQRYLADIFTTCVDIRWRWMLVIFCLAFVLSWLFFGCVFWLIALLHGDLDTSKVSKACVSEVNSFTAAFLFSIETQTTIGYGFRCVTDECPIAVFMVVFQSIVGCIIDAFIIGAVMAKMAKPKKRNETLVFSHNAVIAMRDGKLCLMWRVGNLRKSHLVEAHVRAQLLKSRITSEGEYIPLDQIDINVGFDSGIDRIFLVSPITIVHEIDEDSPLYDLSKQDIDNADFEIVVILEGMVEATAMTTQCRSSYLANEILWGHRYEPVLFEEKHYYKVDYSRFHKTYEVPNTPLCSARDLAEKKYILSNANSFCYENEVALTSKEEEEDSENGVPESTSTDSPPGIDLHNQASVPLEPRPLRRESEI
# TAG inh: reduces triacylglycerol accumulation in H9c2 cells | AID 651582 | Nile Red lipid (TAG) fluorescence; cells loaded with 200 µM oleic acid | 230,000 compounds, 0.66% hits | inhibition, % at 12.5 µM;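 active means pattern-corrected inhibition of lipid staining of at least 50% with the nuclear-stain viability signal not falling by more than 50%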;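 further: 0% = DMSO wells and 100% = triacsin C control wells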
# CHT block: human CHT choline transport inhibition; Q9GZV3; CHT-expressing cells, membrane potential dye, choline response; hits give low values; B-score at 10 µM; 310,000 compounds, 0.86% hits; AID 488975;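 active means B-score over 3 SD under the library average, and starting fluorescence ratio not unusually high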;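 further: choline stimulus applied at its EC90 after an EC20 pre-addition; B-score computed on integrated fluorescence ratio after choline addition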
# CHT PAM: allosteric activators of human choline transporter CHT; CHT-expressing cells, membrane potential dye, choline EC20; hits give high values; LV-AA mutant CHT in HEK293 cells; B-score at 10 µM; 310,000 compounds, 0.49% hits; AID 488977;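 active means initial fluorescence not abnormally high and integrated response B-score, plate-corrected, over 3 SD above library mean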
# CHT inh conf: confirmation of human choline transporter CHT inhibitors; shares compounds with CHT block; CHT activity remaining % of control (hits give low values), % at 10 µM; 2,400 compounds, 70% hits; CHT-expressing cells, choline membrane potential dye; LV-to-AA substituted CHT, HEK293 cells;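 active means choline transporter activity left, mean of duplicates at 10 µM, below buffer-only control mean minus 3 SD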;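 further: depolarization triggered by choline at its EC90 following an EC20 pre-addition; 0% = hemicholinium-3 full block and 100% = buffer-only control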
# HEK293 MPD ctr: CHT inhibitor counter-screen hit in parental HEK293 cells | membrane potential ratio readout (active if shifted either direction beyond buffer ±3SD; no single direction) at 10 µM | shares compounds with CHT block | membrane potential dye, choline response; active = decrease or increase beyond buffer ±3SD | 2,400 compounds, 4% hits;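 further: parental cells lack the transporter so any hit is non-specific; ratio is peak minus trough fluorescence over baseline after EC90 choline challenge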
# Active calls of the source: *; i = inactive; · = not tested or not shown. Compounds with a hit are over-represented: about 2% of the library has one in this group of screens.
SMILES,Kir21 block,TAG inh,CHT block,CHT PAM,CHT inh conf,HEK293 MPD ctr
O=C(CC(=O)c1c(F)cccc1Cl)c1ccccc1O,2.8,·,-5.6*,i,46%*,i
CC(=O)C1=C(O)C(=O)N(Cc2ccccc2)C1c1ccccc1F (configuration not stated),0.05,-8,-8.4*,i,i,i
CC1CC(C)CN(CC(O)COCc2ccccc2)C1 (configuration not stated),-1.1,11,i,i,·,·
O=C(NNC1=NCCCCC1)Nc1cccc(Cl)c1,0.35,1,·,·,·,·
NC(=O)c1ccc(NC(=O)CCCNC(=O)c2ccc(Cl)cc2)cc1,0.2,·,i,i,·,·
CC(=O)Oc1ccc(C2=NN(c3ccccc3)C(c3ccccc3)C2)cc1 (configuration not stated),-0.05,·,i,i,·,·
COc1ccc(C(=O)c2nccc3cc(OC)c(OC)cc23)cc1OC,·,-13,·,·,·,·
CC(C)c1nc2oc3c(N(C)CCO)ncnc3c2c2c1CCC2,-0.3,18,-5.7*,i,i,i
Cc1sc2ncnc(NCc3ccco3)c2c1C,3,-18,-5.4*,i,65%*,i
O=C(CCS(=O)(=O)c1ccc(Br)cc1)NC1CCCC1,-1.8,·,i,i,·,·
CN(C)S(=O)(=O)c1ccc(NC(=O)C2CC3C=CC2C3)cc1 (configuration not stated),-0.04,·,-6.7*,i,i,i
CCOC(=O)C(=Cc1c[nH]c2ccc(S(=O)(=O)N(C)C)cc12)C(=O)OCC,-0.04,10,-6.4*,i,33%*,i
Cc1ccc(S(=O)(=O)N2CCOCC2)cc1NC(=O)COC(=O)COc1ccc(C#N)cc1,·,5,·,·,·,·
CCOC(=O)c1c(/N=C/c2cc([N+](=O)[O-])ccc2O)sc(C)c1C,2.3,·,-5*,i,i,i
COc1ccccc1NS(=O)(=O)c1ccc(C)c(C(=O)NCC(c2ccco2)N2CCCCC2)c1 (configuration not stated),1,9,-16*,i,-4.8%*,i
NS(=O)(=O)c1ccc(NC(=O)Nc2ccc(S(N)(=O)=O)cc2)cc1,-0.05,3,-13*,i,i,i
COc1ccccc1OCC(=O)NCCS(=O)(=O)N1CCN(c2ccccc2)CC1,-0.43,7,-6.9*,i,58%*,i
Cc1cc(C)c(NC(=O)CN2CCN(C)CC2)c(C)c1,0.62,-9,i,i,·,·
COc1ccc(N2CCN(CNC(=O)c3ccccc3)CC2)cc1,0.91,·,i,i,·,·
Cn1c(=O)c2c(nc(SCC(=O)N3CCCCCC3)n2C)n(C)c1=O,0.12,-5,-5.7*,i,i,i
C=CCn1cnc2c(c1=O)c1nc3ccccc3nc1n2/N=C/c1cccc(OC)c1OC,·,·,i,i,·,·
CCn1cc(C(=O)NCCOC)c(=O)c2ccc(C)nc21,1.2,6,i,i,·,·
Cc1ccc(-c2noc(CNc3ccccc3)n2)cc1,0.08,-11,-5.8*,i,44%*,i
COC(=O)C1=C(C(=O)OC)C2C=CC1C1C(OC(C)=O)C(OC(C)=O)C21 (configuration not stated),·,14,·,·,·,·
CN1CCC(OC(=O)COc2ccccc2)CC1,-0.4,6,i,i,·,·
Cc1ccccc1N1CCN(S(=O)(=O)C[C@]23CCC(CC2NC(=O)[C@@H](N)CCS(C)(=O)=O)C3(C)C)CC1 (some centres not stated),·,0,i,i,·,·
Cc1ccc(S(=O)(=O)NC(=O)COc2cc(C)ccc2C(C)C)cc1,0.7,·,-5.9*,i,50%*,i
NCCCn1c(C(=O)c2ccc(Cl)cc2)c2ccc(C(F)(F)F)cc2[n+]1[O-],0.02,-3,-5.1*,i,31%*,2.2*
CCOC(=O)CC1CCCCN1C(=O)c1cc(COc2cccc3cnccc23)on1 (configuration not stated),-4.1,·,-5.4*,i,69%*,i

# Bioassay records deposited in PubChem by several laboratories.
